For 40 compounds, Potency results are on record in PubChem BioAssay (NCATS).

The structures appear in SMILES notation. Inconclusive results are not listed. A call without a number means that no potency is given here. The source made the active and inactive calls. Calls come from the whole dose curve; as a rule, active = well fitted inhibition curve with a large enough effect; inconclusive = small, poorly fitted or top-dose-only effect; inactive = flat fitted curve, though single readings scatter.

Tyrosine-protein phosphatase non-receptor type substrate 1 (Homo sapiens) + Leukocyte surface antigen CD47 (Homo sapiens), sequence (P78324 whole entry, looked up): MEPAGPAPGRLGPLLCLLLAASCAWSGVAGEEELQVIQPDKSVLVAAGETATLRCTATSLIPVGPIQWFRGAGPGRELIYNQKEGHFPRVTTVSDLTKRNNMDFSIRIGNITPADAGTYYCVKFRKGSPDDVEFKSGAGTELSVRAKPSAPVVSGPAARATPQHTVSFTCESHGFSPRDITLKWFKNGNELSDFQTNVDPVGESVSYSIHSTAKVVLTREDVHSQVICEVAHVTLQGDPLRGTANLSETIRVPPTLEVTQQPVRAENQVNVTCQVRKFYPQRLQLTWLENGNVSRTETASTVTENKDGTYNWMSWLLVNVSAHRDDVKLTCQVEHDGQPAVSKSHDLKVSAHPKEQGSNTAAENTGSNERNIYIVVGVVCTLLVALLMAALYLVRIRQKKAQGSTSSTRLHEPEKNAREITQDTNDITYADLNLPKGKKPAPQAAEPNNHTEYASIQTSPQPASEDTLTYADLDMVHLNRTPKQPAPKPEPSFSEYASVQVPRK
Tyrosine-protein phosphatase non-receptor type substrate 1 (Homo sapiens) + Leukocyte surface antigen CD47 (Homo sapiens), sequence (Q08722 whole entry, looked up): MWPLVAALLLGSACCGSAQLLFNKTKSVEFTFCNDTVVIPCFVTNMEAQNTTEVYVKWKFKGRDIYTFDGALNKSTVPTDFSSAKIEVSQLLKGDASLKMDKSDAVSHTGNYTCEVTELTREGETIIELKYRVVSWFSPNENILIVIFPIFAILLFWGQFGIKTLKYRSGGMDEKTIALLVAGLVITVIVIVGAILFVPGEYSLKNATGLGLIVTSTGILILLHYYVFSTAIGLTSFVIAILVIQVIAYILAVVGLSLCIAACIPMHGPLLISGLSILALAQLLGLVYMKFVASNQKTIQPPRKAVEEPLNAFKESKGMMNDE

For this assay, the target named is Tyrosine-protein phosphatase non-receptor type substrate 1 (Homo sapiens) + Leukocyte surface antigen CD47 (Homo sapiens) (UniProt P78324+Q08722). Nature of the assay: CD47-SIRPalpha protein protein interaction - Alpha assay qHTS validation (AID 1347059).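 Note: bead proximity luminescence from CD47 binding SIRPalpha after compound preincubation with SIRPalpha.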 Conditions: AlphaScreen CD47-His/biotin-SIRPalpha binding, LOPAC; series mostly up to 38.3 µM. The text has this:
SIRPalpha is a myeloid cell expressed immunomodulatory receptor that binds the tumor expressed immune checkpoint CD47. Therapeutic disruption of this interaction leads to immune-mediated tumor rejection. This assay was used to quantitate CD47-SIRPalpha binding biochemically and evaluate chemical libraries for novel CD47-SIRPalpha inhibitors. To recapitulate the biological interaction of CD47 and SIRPalpha, we designed expression constructs to produce their recombinant, soluble, extracellular interaction domains. CD47 was produced with an N-terminal 6His tag. SIRPalpha was produced with an N-terminal Avi-Tag for site-specific biotin incorporation. The CD47-SIRPalpha interaction was measured by AlphaScreen using affinity tag linked reagents (Ni-NTA acceptor bead and streptavidin donor bead). SIRPalpha without biotin incorporation was used as a positive control inhibitor.
PROTOCOL TABLE (as described by Miller, T. et al. 2019)
SEQUENCE No. (e.g., 1, 2, 3, etc.); […] (e.g., Cells, Incubation, Reagent, etc.); VALUE and DESCRIPTION.
1a. Reagent. 2 uL SIRPalpha-biotin (25 nM) added to respective wells in Assay buffer; white/solid bottom high base, med bind 1536-well plates (Greiner 789075)
1b. Reagent. 2 uL Assay buffer negative control for background fluorescence
2. Reagent. 23 nL library compounds (7-pt, 1:4 intraplate titration series) or DMSO control transferred by Pin Tool
3. Centrifuge. Centrifuge plate for 30 s at 1000 RPM
4. Incubation.#Incubate reagents at room temperature for 30 min, protected from light
5. Reagent. 2 uL CD47-His (12.5 nM) in Assay buffer
6. Centrifuge. Centrifuge plate for 30 s at 1000 RPM
7. Incubation.#Incubate reagents at room temperature for 30 min, protected from light
8. Reagent. 1 uL Ni-NTA beads (10 ug/mL) added to respective wells
9. Reagent. 1 uL SAV beads (10 ug/mL) added to respective wells
10. Centrifuge. Centrifuge plate for 30 s at 1000 RPM
11. Incubation. Incubate reagents at room temperature for 30 min, protected from light
12. Detector. Measure AlphaScree n on EnVision (1536A1 aperture)
Where possible, perform Donor bead dilution and addition away from direct sunlight or with bright overhead lights turned off (<100 lux, similar to hallway lighting). Lighting should still be bright enough to allow accurate pipetting.
1. Assay buffer composition.#Phosphate buffered saline (PBS; 10 mM Phosphate, 137 mM NaCl, and 2.7 mM KCl; pH 7.4), 0.05% IGEPAL CA-630
2. 23nL of […] library compounds (7 plates) or DMSO vehicle control transferred to 9 Greiner white/solid bottom high base, TC plates in 7 interplate 1:5 titrations (see Yasgar, A. et al. 2008) with Pintool. Two of the 9 plates are DMSO-only in compound field at beginning and end of compound library-treated plates.
12. Aperture = 1536 plate HTS AlphaScreen; plate-detector distance = 0; Total measurement time = 240; Ex. time = 80 ms (33%); Afterglow CT1 corr. factor = 0; Glow CT2 corr. factor = 0; Bleach CT3 corr. factor = 0; Ref. signal= 417733; Ref. AD gain = 2
In general terms: qHTS replaces the single test concentration by a dilution series.
On to `CCNC(=O)N1CCN(CCCC(c2ccc(F)cc2)c2ccc(F)cc2)CC1`, for which the Potency entry is “inactive”.

`CCO/C([O-])=N/c1c[n+](N2CCOCC2)no1`: the Potency result was “inactive”.

On to `C#CCN(C)CCCOc1ccc(Cl)cc1Cl`, for which the Potency result is “inactive”.

Take `N[C@@H](COP(=O)(O)O)C(=O)O`: the Potency result is “inactive”.

As to `c1cc(CN2CCCCC2)cc(OCCCNc2nc3ccccc3s2)c1`, the Potency entry was “inactive”.

In the case of `CC(=O)OCC1=C(C(=O)O)N2C(=O)[C@@H](NC(=O)Cc3cccs3)[C@H]2SC1`, the Potency result was “inactive”.

In the case of `CCOC(=O)c1cnc2c(cnn2CC)c1NN=C(C)C`, the Potency result was “inactive”.

For `Fc1ccc(C(c2ccc(F)cc2)N2CCN(C/C=C/c3ccccc3)CC2)cc1`, the Potency result is “inactive”.

For the compound `COc1ccc([C@@H]2Sc3ccccc3N(CCN(C)C)C(=O)[C@@H]2OC(C)=O)cc1`, the Potency result was “inactive”.

`COC(=O)C1=C(C)NC(C)=C(C(=O)OC(C)(C)CN(C)CCC(c2ccccc2)c2ccccc2)C1c1cccc([N+](=O)[O-])c1` (stereo not given): the Potency entry was “inactive”.

On to `CC1=NS(=O)(=O)c2cc(Cl)ccc2N1`, for which the Potency entry was “inactive”.

As to `CCN1CCC[C@H]1CNC(=O)c1c(O)c(Cl)cc(Cl)c1OC`, the Potency result is “inactive”.

Regarding `CNCCCN1c2ccccc2CCc2ccccc21`, the Potency result was “inactive”.

Consider `Cc1nnc(SCC2=C(C(=O)O)N3C(=O)[C@@H](NC(=O)Cn4cnnn4)[C@H]3SC2)s1`, for which the Potency entry is “inactive”.

For the compound `CCc1c(C)[nH]c2c1C(=O)C(CN1CCOCC1)CC2` (stereo not given), the Potency result was “inactive”.

`COc1cc(Cc2cnc(N)nc2N)cc(OC)c1OC`: the Potency entry was “inactive”.

For `CCCCNc1ccc(C(=O)OCCN(C)C)cc1`, the Potency result was “inactive”.

For `C[N+](C)(C)CCOC(N)=O`, the Potency result is “inactive”.

For `Cc1ccc(S(=O)(=O)NC(=O)NN2CCCCCC2)cc1`, the Potency result was “inactive”.

Consider `CCCN(CCC)C(=O)C(CCC(=O)O)NC(=O)c1ccccc1` (stereo not given), for which the Potency entry was “inactive”.

For `CC(C)COCC(CN(Cc1ccccc1)c1ccccc1)N1CCCC1` (stereo not given), the Potency entry is “inactive”.

For `O=C(O)CP(=O)(O)O`, the Potency entry was “inactive”.

For the compound `O=C(O)CN(CCOCCOCCN(CC(=O)O)CC(=O)O)CC(=O)O`, the Potency result was “inactive”.

On to `CCCNC(C)C(=O)Nc1ccccc1C` (stereo not given), for which the Potency entry is “inactive”.

As to `COc1ccc(CCN(C)CCCC(C#N)(c2cc(OC)c(OC)c(OC)c2)C(C)C)cc1OC` (stereo not given), the Potency result is “inactive”.

On to `Cc1ccc(/C(=C\CN2CCCC2)c2ccccn2)cc1`, for which the Potency entry is “inactive”.

For the compound `CCCN(CCC)CCc1cccc2c1CC(=O)N2`, the Potency result is “inactive”.

In the case of `CN(C)C(=O)Oc1ccc[n+](C)c1`, the Potency entry is “inactive”.

On to `CCC(=O)c1ccc2c(c1)N(CCCN(C)C)c1ccccc1S2`, for which the Potency result was “inactive”.

As for `FC(F)(F)c1ccccc1-n1ccnc1`, the Potency result was “inactive”.

As for `Cc1ccc(=O)n(-c2ccccc2)c1`, the Potency result is “inactive”.

Consider `COCCCC/C(=N\OCCN)c1ccc(C(F)(F)F)cc1`, for which the Potency result is “inactive”.

Turning to `Cc1cccc(C)c1NC(=O)C(C)N` (stereo not given), the Potency result is “inactive”.

On to `CC(C)(C)NCC(O)c1cc(O)cc(O)c1` (stereo not given), for which the Potency result is “inactive”.

With `COc1ccc2c(c1OC)C(=O)O[C@@H]2[C@H]1c2c(cc3c(c2OC)OCO3)CCN1C`, the Potency entry is “inactive”.

Regarding `CC(C(=O)O)c1ccc(CC2CCCC2=O)cc1` (stereo not given), the Potency entry was “inactive”.

For the compound `CC1=C(C)C(=O)C(CCCCC#CCCCC#CCO)=C(C)C1=O`, the Potency entry is “inactive”.

In the case of `CCN(CC)CCNC(=O)c1ccc(NC(C)=O)cc1`, the Potency result was “inactive”.

With `COc1cc(C(=O)OCCCN2CCCN(CCCOC(=O)c3cc(OC)c(OC)c(OC)c3)CC2)cc(OC)c1OC`, the Potency result was “inactive”.

As to `CCCC(C(=O)OCCN(CC)CC)(c1ccccc1)c1ccccc1`, the Potency entry is “inactive”.
